Rows were chosen to be rich in hits. Some 3.5% of all compounds tested hit in one or more screens of this group.
Bead autofluor = counter-screen for toxin protease inhibitors: compound fluorescence; compound autofluorescence counterscreen, microsphere flow cytometry; stronger effect = higher value; fluorescence intensity (test concentration not listed); actives 3.1% (n = 360,000); in the data active means fluorescence intensity above about 16000; inconclusive means no clear call, values can overlap the other calls
SARS 3CLpro inh = SARS-CoV 3CLpro protease inhibition; P0C6X7; recombinant SARS-CoV 3CLpro, quenched FRET peptide cleavage; inhibition, % at 6 µM; actives 0.14% (n = 290,000); AID 1706; in the data active means inhibition above about 12%
BoNT-A LC inh2 = blocks Botulinum neurotoxin A light chain protease. inhibition, % at 10 µM. multiplex microsphere protease substrate cleavage, flow cytometry. actives 0.17% (n = 360,000); further: plate controls were buffer without enzyme for full effect and enzyme alone for no effect
BoNT F protease = inhibitors of Botulinum neurotoxin F light chain protease | AID 588497 | Multiplex microsphere protease cleavage assay, flow cytometry | inhibition, % at 10 µM | actives 0.22% (n = 360,000); in the data active means inhibition above about 35%, passing the limit was not always enough; inconclusive means no clear call, values can overlap the other calls; further: plate controls were buffer without enzyme for full effect and enzyme alone for no effect
Anthrax LF prot = inhibitors of Bacillus anthracis lethal factor protease; P15917; multiplex microsphere protease cleavage assay, LF; inhibition, % at 10 µM; actives 0.12% (n = 360,000); AID 588501; further: plate controls were buffer without enzyme for full effect and enzyme alone for no effect
Target sequence (P15917 whole entry, looked up): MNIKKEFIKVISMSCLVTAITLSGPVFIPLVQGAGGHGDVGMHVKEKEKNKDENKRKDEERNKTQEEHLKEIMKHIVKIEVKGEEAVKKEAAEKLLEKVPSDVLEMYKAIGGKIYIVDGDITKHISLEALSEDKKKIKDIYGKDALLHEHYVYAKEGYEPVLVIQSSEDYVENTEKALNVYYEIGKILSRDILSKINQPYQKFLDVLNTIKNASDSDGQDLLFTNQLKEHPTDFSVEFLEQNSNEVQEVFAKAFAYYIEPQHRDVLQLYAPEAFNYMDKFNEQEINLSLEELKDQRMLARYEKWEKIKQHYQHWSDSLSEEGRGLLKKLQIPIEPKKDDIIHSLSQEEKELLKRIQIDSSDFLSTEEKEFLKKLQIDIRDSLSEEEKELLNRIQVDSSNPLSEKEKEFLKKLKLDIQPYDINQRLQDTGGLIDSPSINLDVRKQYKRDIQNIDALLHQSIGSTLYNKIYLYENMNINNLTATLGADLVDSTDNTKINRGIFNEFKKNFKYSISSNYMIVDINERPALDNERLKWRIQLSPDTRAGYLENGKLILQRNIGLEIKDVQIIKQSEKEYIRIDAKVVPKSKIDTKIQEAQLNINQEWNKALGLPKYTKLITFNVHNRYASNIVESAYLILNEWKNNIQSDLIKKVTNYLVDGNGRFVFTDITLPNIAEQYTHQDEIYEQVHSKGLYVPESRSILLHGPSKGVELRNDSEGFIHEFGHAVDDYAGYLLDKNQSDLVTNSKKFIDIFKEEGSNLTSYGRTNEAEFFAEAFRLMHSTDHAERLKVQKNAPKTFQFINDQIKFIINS
* = called active by the depositor; ? = inconclusive; nt = no result shown. Unless noted, no stated cut-off is given here; in the data, active means inhibition above about 30%; inconclusive means no clear call, values can overlap the other calls; inactive means below that.

SMILES	Bead autofluor	SARS 3CLpro inh	BoNT-A LC inh2	BoNT F protease	Anthrax LF prot
CCn1c(=S)ccc2ccc(OC)cc21	2757	-3	2	5	2
CCS(=O)(=O)c1ccc(C(=O)Nc2ccccc2OC)c(Cl)c1Cl	4119	0	-1	-1	-1
COc1ccc(Cn2c(C)c(C)c(C#N)c2NC(=O)Nc2ccccc2)cc1	4207	-5	0	6	1
CCn1c(CCC(N)=O)nnc1SCC(=O)Nc1cccc(S(=O)(=O)N2CCCC2)c1	3820	nt	0	-1	5
CC(C)c1ccc(Nc2nc(Cl)nc(Cl)n2)cc1	nt	3	nt	nt	nt
Cc1onc(-c2c(F)cccc2Cl)c1C(=O)NCCCN1CCOCC1	20261*	1	?	1	2
COc1ccc(OCCCC(=O)NCc2ccco2)cc1	10879	0	-1	-8	1
CCn1nc(C(=O)OCC(=O)c2c[nH]c3ccccc23)c2ccccc2c1=O	10209	2	45*	-18	38*
COc1nc(N)c(S(=O)(=O)c2ccccc2C)cc1C#N	19846*	-3	9	10	-6
COc1cccc(CN2CCCC(C(=O)Nc3ccc(-c4cscn4)cc3)C2)c1 (centres undefined)	?	4	0	2	-8
Cc1ccccc1Cc1c(C)nc2nc(SCC(=O)NCc3ccco3)nn2c1C	9154	1	2	8	-9
Cc1nc2c(C(=O)N3CCC4(CC3)OCCO4)cnn2c(C)c1Cc1cccc(Cl)c1	3969	4	0	-4	-2
CSc1cccc(NC(=O)CSc2nnc(C)s2)c1	16404*	-2	0	-3	-2
CCOc1ccc2c(c1)nc(SCC(=O)c1ccc(Br)s1)n2C	16282*	0	2	-1	1
O=C(Nc1nc2ccc(S(=O)(=O)N3CCCC3)cc2s1)c1cccs1	4666	1	1	15	-2
O=C(CN1C(=O)CSc2ccccc21)NC1CCCC1	10432	-2	0	-4	-1
O=C(Nc1nnc(-c2cccnc2)o1)c1cccc([N+](=O)[O-])c1	nt	4	nt	nt	nt
O=C(c1ccco1)N1CCN(C(=O)c2sccc2-c2ccccc2)CC1	20729*	-1	-1	-2	-2
O=C(C1CC(=O)N(C2CCCCCCC2)C1)N1CCC2(CC1)OCCO2 (centres undefined)	22759*	-5	-8	-10	0
O=C(Nc1cccc(-c2nc3ccccc3[nH]2)c1)c1ccccn1	4410	-9	-2	-48	-2
CC(C)Cc1nc2oc3c(NCCCN4CCOCC4)ncnc3c2c2c1CCC2	23301*	0	-1	-3	-1
O=S(CC(O)COCc1ccc(Cl)cc1)c1ccccn1 (centres undefined)	21318*	-2	3	2	2
COc1cc(C(=O)NCc2cccc3ccccc23)ccc1OCc1ccccc1	4383	9	-1	1	-4
CCOC(=O)CN1C(=O)C(CC)Oc2ccccc21 (centres undefined)	24132*	-3	-2	-4	-1
Cn1c(=O)c2[nH]c(CCCC(=O)O)nc2n(Cc2ccccc2)c1=S	3814	nt	0	4	-1
SMILES	Bead autofluor	SARS 3CLpro inh	BoNT-A LC inh2	BoNT F protease	Anthrax LF prot
COc1ccc(N(CC(=O)N2CCc3ccccc3C2)S(C)(=O)=O)cc1OC	16881*	-5	-2	-7	-1
NC(=O)c1ncn([C@@H]2O[C@H](CNCc3ccccc3OCc3ccc(Cl)cc3Cl)[C@@H](O)[C@H]2O)n1	3135	nt	0	-8	-6
COC(=O)c1ccc(CS(=O)(=O)c2ccc(F)cc2)o1	4315	-1	-1	1	7
Cc1c(NCc2nc3ccccc3[nH]2)c(=O)n(-c2ccccc2)n1C	11112	-1	0	-11	-2
Cn1c2ccccc2c2ncn(Cc3ccco3)c(=O)c21	19514*	-4	2	1	0
O=C(O)CN1C(=O)/C(=C\c2cc([N+](=O)[O-])ccc2OCc2ccccc2Cl)SC1=S	3527	6	3	20	32*
COc1cccc(C(=O)C2CN(c3ccccc3)CC2c2ccc(Cl)cc2)c1 (centres undefined)	21602*	4	-2	-5	-4
C[C@H]1CCC[C@@H](O)CCC/C=C/c2cc(O)cc(O)c2C(=O)O1	20416*	0	-3	-4	-4
CCOc1cc(NC(=S)Nc2ccccc2OC)c(OCC)cc1NC(=O)c1ccccc1C	16184*	0	1	-2	-5
COc1cc(/C=C2/SC(=S)N(Cc3ccccc3)C2=O)ccc1O	3622	2	30*	22	15
C/C(CC(C)C)=N/Nc1ccc([N+](=O)[O-])cc1[N+](=O)[O-]	nt	-3	nt	nt	nt
Cc1nnc(N/N=C\c2ccc(-c3cccc(C(=O)O)c3)o2)n1N	4130	0	-1	5	-4
Cc1cc2n(n1)SC(Nc1ccc(F)cc1)N2 (centres undefined)	nt	-2	nt	nt	nt
COc1cc2[nH]c(=O)n(CCCCCC(=O)NCCCN3CCCC3=O)c(=O)c2cc1OC	16148*	-3	1	1	-3
Cc1nc2ncnn2c(N2CCN(C(=O)Cc3cccs3)CC2)c1C	22223*	1	3	2	-6
CCOCCCNC(=O)c1cc(C)nn1-c1ccccc1	5805	2	-1	-10	-9
OC(c1ccc(-c2ccccc2)cc1)c1ncc(-c2ccccc2)[nH]1 (centres undefined)	3857	nt	0	-4	2
O=C(NCCC1=CCCCC1)C1CCCN(S(=O)(=O)c2ccc(F)cc2)C1 (centres undefined)	2538	1	0	-7	-4
CC(C)(CN1CCc2ccccc2C1)NS(=O)(=O)c1ccccc1	3609	-2	-2	5	2
COc1ccccc1CNCC(O)(c1ccc(Cl)cc1)c1ccc(Cl)cc1	23819*	4	?	-17	-4
CCOCCCNC(=O)c1cc2sc(Cl)cc2n1CC	18115*	-2	?	-15	-10
CC(C)CSc1ncc(-c2cccc(C(F)(F)F)c2)cn1	19690*	3	?	0	2
CC(C)C1C(=O)N(Cc2cn(CCC3OCCCO3)nn2)CCS(=O)(=O)N1Cc1ccc(-c2ccc(Cl)nc2)cc1 (centres undefined)	3737	nt	-1	-7	-1
CCc1c(C)c2ccc(O)c(CN(C)C)c2oc1=O	22113*	-2	2	1	0
COc1ccc(CNC(=O)C2CCC(=O)N2C(C)C)c(OC)c1 (centres undefined)	4427	-1	0	0	1
O=C(NC(=S)Nc1ncccn1)c1ccc(Cl)cc1Cl	4068	-2	-1	-3	-2
CC(C)NS(=O)(=O)c1ccc(OCC(=O)N2CCN(Cc3ccc4c(c3)OCO4)CC2)c(Cl)c1	20603*	-9	0	1	0

Screening data from PubChem.
